Screen size: about 39,000 compounds; about 1,500 (3.8%) were called active. Many of the other results were omitted from the sample, so actives are more common in it than they were.

The assay relates to HSkMC (human skeletal muscle cells). The assay can be described thus: cytotoxicity call (relative viability < 0.9). To be noted: 10 µM.
With `C[C@H](CO)N1C[C@H](C)[C@@H](CN(C)Cc2ccc(-c3ccccc3)cc2)Oc2ccc(NS(=O)(=O)c3ccccc3)cc2CC1=O`, the cytotoxicity call is “inactive”.
For the compound `COc1ccc(NC(=O)Nc2ccc3c(c2)C(=O)N([C@@H](C)CO)C[C@@H](C)[C@@H](CN(C)Cc2ccc(C(=O)Nc4ccccc4N)cc2)O3)cc1`, the cytotoxicity call is “inactive”.
Take `CN1C(=O)CO[C@H]2CN(C(=O)NCc3cccnc3)C[C@@H]21`: the cytotoxicity call is “inactive”.
On to `C[C@@H]1CN([C@@H](C)CO)S(=O)(=O)c2ccc(-c3cncnc3)cc2O[C@H]1CN(C)C(=O)Cc1cccnc1`, for which the cytotoxicity call is “inactive”.
The value for `C[n+]1c2cc(N)ccc2cc2ccc(N)cc21.[Cl-]` was “inactive”; that for `COc1ccc(CN(C)C[C@@H]2Oc3ccc(NC(=O)Nc4ccc(C(F)(F)F)cc4)cc3C(=O)N([C@H](C)CO)C[C@H]2C)cc1` was “active”.
The entry for `CCOC(=O)c1cc2c(c(-c3cccc(-c4cccc(OC)c4)c3)n1)[C@@H](CCO)N(S(=O)C(C)(C)C)C2` (stereo not given in full) is “inactive”; for `C[C@@H]1CCCCO[C@H](CN(C)C(=O)c2ccccc2)[C@H](C)CN([C@@H](C)CO)C(=O)c2cc(NC(=O)Nc3ccc(F)cc3)ccc2O1` it is “inactive”; for `C[C@H](CO)N1C[C@H](C)[C@@H](CN(C)C(=O)Nc2ccc(F)cc2)OCCCC[C@H](C)Oc2ccc(NS(=O)(=O)c3cccs3)cc2C1=O` it is “inactive”.
Consider `C[C@H]1CCCCO[C@@H](CN(C)Cc2ccccc2)[C@@H](C)CN([C@@H](C)CO)C(=O)c2cc(NC(=O)Nc3ccc(F)cc3)ccc2O1`, for which the cytotoxicity call was “active”.
For the compound `CCN(CC)C(=S)SSC(=S)N(CC)CC`, the cytotoxicity call is “active”.
In the case of `C[C@H]1CN([C@@H](C)CO)C(=O)c2ccccc2-c2ccccc2CO[C@H]1CN(C)Cc1ccc(Oc2ccccc2)cc1`, the cytotoxicity call is “inactive”.
`Cn1cc(CN2CCC(C(=O)N[C@@H](c3ccc(F)cc3)c3ccc4ccccc4n3)CC2)c2ccccc21`: the cytotoxicity call was “active”.
On to `O=C1CN(S(=O)(=O)Cc2ccccc2)C[C@H]2[C@H](c3ccc(C#Cc4cccc(F)c4)cc3)[C@H](CO)N12`, for which the cytotoxicity call is “active”.
As to `Cc1ccc(S(=O)(=O)Nc2ccc3c(c2)C(=O)N([C@H](C)CO)C[C@H](C)[C@H](CN(C)S(=O)(=O)c2ccc(F)cc2)OCCCC[C@H](C)O3)cc1`, the cytotoxicity call is “inactive”.
On to `Cc1noc(C)c1NC(=O)Nc1ccc2c(c1)C(=O)N([C@@H](C)CO)C[C@@H](C)[C@H](CN(C)C(=O)NC1CCCCC1)OCCCC[C@H](C)O2`, for which the cytotoxicity call was “inactive”.
`C[C@H]1CN=C(NS(=O)(=O)c2ccccc2)N1`: the cytotoxicity call was “inactive”.
For `COc1ccc(S(=O)(=O)N(C)C[C@@H]2OCCCC[C@@H](C)Oc3ccc(NC(=O)c4ccccc4)cc3C(=O)N([C@H](C)CO)C[C@H]2C)cc1`, the cytotoxicity call was “inactive”.
With `C[C@H]1CN([C@@H](C)CO)C(=O)Cc2cc(NC(=O)CCC(F)(F)F)ccc2O[C@H]1CN(C)S(=O)(=O)c1ccccc1`, the cytotoxicity call is “inactive”.
The value for `CCS(=O)(=O)NCC[C@H]1CC[C@H](NC(=O)C2CC2)[C@@H](CO)O1` was “inactive”; that for `O=C(N[C@@H](c1ccc(-c2ccccc2)cc1)c1cnccn1)C1CCN(CCCOc2ccccc2)CC1` was “inactive”.
With `C[C@H](CO)N1C[C@H](C)[C@H](CN(C)S(=O)(=O)c2ccc(Cl)cc2)OCCCC[C@H](C)Oc2ccc(NC(=O)Nc3ccc(C(F)(F)F)cc3)cc2C1=O`, the cytotoxicity call is “inactive”.
For `COc1ccc(CN(C)C[C@@H]2OCCCC[C@@H](C)Oc3ccc(NS(=O)(=O)c4ccc(F)cc4)cc3C(=O)N([C@H](C)CO)C[C@@H]2C)cc1`, the cytotoxicity call is “inactive”.
Take `C[C@@H]1CN([C@@H](C)CO)C(=O)c2cc(NC(=O)Nc3cccc4ccccc34)ccc2O[C@@H](C)CCCCO[C@H]1CN(C)CC1CCCCC1`: the cytotoxicity call is “active”.
The entry for `C[C@@H]1CN([C@@H](C)CO)C(=O)CCCn2nncc2CO[C@H]1CN(C)C(=O)c1cc(-c2ccccc2)on1` is “inactive”; for `C=CC(=O)N1CC[C@@H](Oc2nc(Nc3ccc(N4CCC(N5CCN(C)CC5)CC4)cc3)c(C(N)=O)nc2CC)C1` it is “active”; for `C[C@H](CO)N1C[C@H](C)[C@@H](CN(C)S(=O)(=O)c2cccs2)Oc2c(NS(=O)(=O)c3cn(C)cn3)cccc2C1=O` it is “inactive”.
For the compound `COc1ccccc1S(=O)(=O)N[C@@H]1CC[C@H](CCNC(=O)C2CC2)O[C@H]1CO`, the cytotoxicity call was “inactive”.
As for `O=C(C[C@@H]1CC[C@H]2[C@@H](COC[C@H](O)CN2S(=O)(=O)c2ccc(F)cc2)O1)N[C@H]1CCN(Cc2ccccc2)C1`, the cytotoxicity call is “inactive”.
The value for `COc1ccc(CN(C)C[C@@H]2OCCCC[C@H](C)Oc3ccc(NS(=O)(=O)c4ccc(F)cc4)cc3C(=O)N([C@@H](C)CO)C[C@@H]2C)cc1` was “inactive”.
The entry for `C[C@@H]1CN([C@@H](C)CO)C(=O)c2cc(NS(=O)(=O)c3ccc(Cl)cc3)ccc2O[C@H]1CN(C)Cc1ccc(C(F)(F)F)cc1` is “inactive”.
Regarding `C[C@@H]1CCCCO[C@@H](CN(C)S(=O)(=O)c2ccccc2)[C@H](C)CN([C@H](C)CO)C(=O)c2cc(NS(=O)(=O)c3ccc(Cl)cc3)ccc2O1`, the cytotoxicity call is “inactive”.
The entry for `C[C@@H]1CN([C@H](C)CO)C(=O)c2cc(C#Cc3ccccc3F)cnc2O[C@H]1CN(C)S(=O)(=O)c1ccccc1F` is “inactive”; for `C[C@@H]1CCCCO[C@H](CN(C)C(=O)Nc2ccc(C(F)(F)F)cc2)[C@H](C)CN([C@H](C)CO)C(=O)c2cc(NS(=O)(=O)c3ccccc3)ccc2O1` it is “inactive”.
In the case of `O=C1c2ccc3c4c(ccc(c24)C(=O)N1CCCCO)C(=O)N(CCCCO)C3=O`, the cytotoxicity call was “active”.
As for `C[C@@H]1CCCCO[C@@H](CN(C)CC2CCCCC2)[C@H](C)CN([C@H](C)CO)C(=O)c2cc(NC(=O)Nc3ccc(C(F)(F)F)cc3)ccc2O1`, the cytotoxicity call is “active”.
For `CC(C)NC(=O)Nc1ccc2c(c1)C(=O)N([C@@H](C)CO)C[C@@H](C)[C@H](CN(C)CC1CCCCC1)OCCCC[C@@H](C)O2`, the cytotoxicity call is “inactive”.
`CN1C(=O)c2cc(NS(C)(=O)=O)ccc2OC[C@H]2O[C@@H](CC(=O)N3CCOCC3)CC[C@@H]21`: the cytotoxicity call is “inactive”.
On to `C[C@H]1CN([C@@H](C)CO)C(=O)c2cc(NC(=O)Nc3ccc(C(F)(F)F)cc3)ccc2O[C@@H]1CN(C)S(=O)(=O)c1ccc(Cl)cc1`, for which the cytotoxicity call is “inactive”.
For `Cc1noc(C)c1S(=O)(=O)Nc1ccc2c(c1)CC(=O)N([C@H](C)CO)C[C@@H](C)[C@H](CN(C)S(=O)(=O)c1cccs1)O2`, the cytotoxicity call was “inactive”.
For `CO/N=C(\C(=O)N[C@@H]1C(=O)N2C(C(=O)O)=C(C)CS[C@H]12)c1csc(N)n1`, the cytotoxicity call is “inactive”.
With `CCN(CC)[C@H]1CCS(=O)(=O)C1`, the cytotoxicity call was “inactive”.
Consider `Cc1noc(C)c1S(=O)(=O)Nc1ccc2c(c1)CC(=O)N([C@@H](C)CO)C[C@@H](C)[C@H](CN(C)C(=O)Nc1ccc3c(c1)OCO3)O2`, for which the cytotoxicity call was “inactive”.
As to `CC(C)c1c(O)ccc2c1CCC1C(C)(C)CCCC21C` (stereo not given), the cytotoxicity call is “inactive”.
As to `C[C@H]1O[C@@H]2[C@H](O[C@@H]1C)N(S(C)(=O)=O)CCN2S(C)(=O)=O`, the cytotoxicity call was “inactive”.
As to `COc1ccc(S(=O)(=O)Nc2ccc3c(c2)CC(=O)N([C@@H](C)CO)C[C@@H](C)[C@H](CN(C)Cc2ccc(Cl)c(Cl)c2)O3)cc1`, the cytotoxicity call was “inactive”.
The entry for `C[C@H](O)C#Cc1ccc2c(c1)O[C@H](CN(C)C(=O)Nc1ccccc1)[C@H](C)CN([C@H](C)CO)S2(=O)=O` is “inactive”; for `C[C@@H]1CCCCO[C@H](CN(C)C(=O)Nc2cccc3ccccc23)[C@H](C)CN([C@@H](C)CO)C(=O)c2cc(NS(=O)(=O)c3cn(C)cn3)ccc2O1` it is “inactive”; for `CN(C)CCc1cc(Br)c(OCCCNC(=O)/C=C/c2cc(Br)c(OCCN3CCCCC3)c(Br)c2)c(Br)c1` it is “inactive”.
As to `CC(C)(C)C(=O)OCOP(=O)(OCOC(=O)C(C)(C)C)C(C)(Oc1ccc(O)cc1)P(=O)(OCOC(=O)C(C)(C)C)OCOC(=O)C(C)(C)C`, the cytotoxicity call was “inactive”.
As to `Cc1ccc(S(=O)(=O)N(C)C[C@@H]2OCCCC[C@H](C)Oc3ccc(NC(=O)Nc4c(C)noc4C)cc3C(=O)N([C@H](C)CO)C[C@H]2C)cc1`, the cytotoxicity call is “inactive”.
As for `Cc1ccc2[nH]c(=O)c(C3=NN(C(=O)CCC(=O)O)[C@H](c4ccc(Br)cc4)C3)c(-c3ccccc3)c2c1`, the cytotoxicity call is “inactive”.
Take `CC(C)(C)NCC(O)COc1ccccc1C1CCCC1.O=S(=O)(O)O` (stereo not given): the cytotoxicity call was “inactive”.
The value for `O=C(C[C@H]1CC[C@@H]2[C@H](COC[C@H](O)CN2S(=O)(=O)c2ccc(Cl)cc2)O1)NCC1CCCCC1` was “inactive”; that for `Cc1nnc(SCC2=C(C(=O)O)N3C(=O)[C@@H](NC(=O)Cn4cnnn4)[C@H]3SC2)s1` was “inactive”.
The value for `Oc1c(Cl)cc(Cl)c(Cl)c1Cc1c(O)c(Cl)cc(Cl)c1Cl` was “active”; that for `C[C@@H]1CN([C@@H](C)CO)C(=O)Cc2cc(NS(=O)(=O)c3ccccc3)ccc2O[C@@H]1CN(C)CC1CC1` was “inactive”; that for `C[C@@H]1CN([C@H](C)CO)C(=O)Cc2cc(NC(=O)C3CCCCC3)ccc2O[C@@H]1CN(C)Cc1ccc(Oc2ccccc2)cc1` was “active”.
Consider `C[C@@H]1CN([C@H](C)CO)C(=O)Cc2cc(NC(=O)Nc3ccccc3)ccc2O[C@@H]1CN(C)Cc1ccc(C(F)(F)F)cc1`, for which the cytotoxicity call was “active”.
The value for `C[C@H](CO)N1C[C@H](C)[C@@H](CN(C)C(=O)Nc2ccc(F)cc2)Oc2ccc(NC(=O)Nc3cccc4ccccc34)cc2CC1=O` was “inactive”.

For the origin of these results see the antibiotic and cytotoxicity screens of Wong et al. (2023).
